Drawing on PubChem BioAssay (NCI), this text covers growth for eight compounds.

Some test systems named below: SR leukemia; RPMI-8226 leukemia; OVCAR-8 ovarian; OVCAR-5 ovarian; OVCAR-4 ovarian; SK-OV-3 ovarian; IGROV1 ovarian; OVCAR-3 ovarian; HS 578T breast; NCI/ADR-RES ovarian; T-47D breast; BT-549 breast; MDA-MB-435 melanoma; SW-620 colon; MCF7 breast; HCT-116 colon; HCC-2998 colon; MDA-MB-468 breast; KM12 colon.
Common to all, as to assay: NCI-60 one-dose screen, 48 h (100 = growth as untreated, 0 = no growth, -100 = all killed)
What all share (settings): 10 µM

This is part of a sample that, as a whole, favours compounds with a hit. Of some 83,000 tested, about 20% had one in any assay.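 Interpretation: 100, growth as untreated; towards 0, rising growth inhibition; 0, no net growth; 0 to -100, cell death. Compounds scoring below 10 were considered active.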 Values without a mark were called inactive. The source made the active and inactive calls.

With `COc1cc2c(cc1OC)CN(CCCCOc1cc(O)c3c(=O)cc(-c4ccccc4)oc3c1)CC2`, the growth with SR leukemia was -13.8% (active); in the experiment with RPMI-8226 leukemia, 24.1%; with OVCAR-8 ovarian, 85.1%; in the experiment with OVCAR-5 ovarian, 114%; in the experiment on OVCAR-4 ovarian it was 30%; in the experiment with SK-OV-3 ovarian, 74.5%. Besides, the growth with IGROV1 ovarian is 95.8%; with OVCAR-3 ovarian it was 94.9%; in the experiment with HS 578T breast, 74.2%; with NCI/ADR-RES ovarian, 57.4%; in the experiment on T-47D breast, 1.69% (active); in the experiment with BT-549 breast it was 63.6%. In addition, the growth is 67.5% with MDA-MB-435 melanoma; 62.8% with SW-620 colon; 29.3% in the experiment with MCF7 breast; 0.234% (active) with HCT-116 colon; -7.68% (active) with HCC-2998 colon; -7.3% (active) with MDA-MB-468 breast.

Regarding `Cc1cc(C)nc(NS(=O)(=O)c2ccc(N/C(N)=N/c3nccc(-c4ccccc4)n3)cc2)n1`, the growth with SR leukemia is 53.8%; with RPMI-8226 leukemia, 60.8%; in the experiment on OVCAR-8 ovarian, 77.7%; with OVCAR-5 ovarian it was 76.1%; in the experiment on OVCAR-4 ovarian it was 67.3%; with SK-OV-3 ovarian, 52.9%. Further, the growth was 38.9% in the experiment with IGROV1 ovarian; 86.8% in the experiment with OVCAR-3 ovarian; 48.1% in the experiment on HS 578T breast; 84.5% with NCI/ADR-RES ovarian; 25.1% with T-47D breast; 83.7% in the experiment on BT-549 breast. Moreover, the growth in the experiment on MDA-MB-435 melanoma is 86%; with SW-620 colon, 93.8%; in the experiment on MCF7 breast, 37%; in the experiment with HCT-116 colon, 76.6%; in the experiment on KM12 colon, 78.8%; with MDA-MB-468 breast, 64.2%.

Consider `N#Cc1ccc(-c2nn(-c3ccc(C(=O)O)cc3)cc2CNc2ccc(Oc3ccccc3)cc2)cc1`, for which the growth was 37.3% with SR leukemia; 22.4% in the experiment with RPMI-8226 leukemia; 39.2% in the experiment with OVCAR-8 ovarian; 81.1% in the experiment on OVCAR-5 ovarian; 73.7% in the experiment on OVCAR-4 ovarian; 111% in the experiment with SK-OV-3 ovarian. Also, the growth is 74.7% with IGROV1 ovarian; 45.1% in the experiment on OVCAR-3 ovarian; 53.9% with HS 578T breast; 17.1% in the experiment on NCI/ADR-RES ovarian; 22.6% in the experiment with T-47D breast; -5.49% (active) in the experiment on BT-549 breast. Moreover, the growth with MDA-MB-435 melanoma was 63.6%; in the experiment with SW-620 colon, 59.3%; in the experiment with MCF7 breast it was 59.8%; in the experiment on HCT-116 colon, 16.7%; in the experiment on HCC-2998 colon, 11.5%; in the experiment with MDA-MB-468 breast, 103%.

Take `Cc1cc(C(F)(F)F)ccc1C(=O)Nc1sc2c(c1C#N)CCC(=O)C2`: the growth in the experiment on SR leukemia is -9.8% (active); in the experiment on RPMI-8226 leukemia it was 2.68% (active); in the experiment on OVCAR-8 ovarian, -9.16% (active); with OVCAR-5 ovarian, -33.3% (active); in the experiment with OVCAR-4 ovarian, -39.7% (active); in the experiment on SK-OV-3 ovarian, -18.9% (active). The growth in the experiment with IGROV1 ovarian is -5.43% (active); in the experiment on OVCAR-3 ovarian, -48.2% (active); in the experiment with HS 578T breast it was -7.86% (active); in the experiment with NCI/ADR-RES ovarian, -24.8% (active); with T-47D breast it was -34% (active); with BT-549 breast, -76.1% (active). The growth in the experiment on MDA-MB-435 melanoma is -48.1% (active); with SW-620 colon it was -34.4% (active); with MCF7 breast, 2.31% (active); with HCT-116 colon, 5.39% (active); in the experiment on KM12 colon, -8.98% (active); in the experiment with MDA-MB-468 breast it was -44.4% (active).

Regarding `N#Cc1ccc(NC(=O)CSc2ccc(-c3ccc(Br)cc3)nn2)cc1`, the growth was 46.6% with SR leukemia; 57.6% in the experiment with RPMI-8226 leukemia; 76.3% with OVCAR-8 ovarian; 88.2% in the experiment with OVCAR-5 ovarian; 59% with OVCAR-4 ovarian; 86.1% in the experiment with SK-OV-3 ovarian. The growth in the experiment with IGROV1 ovarian was 74.6%; in the experiment on OVCAR-3 ovarian, 76.6%; with HS 578T breast, 72.9%; with NCI/ADR-RES ovarian, 35.7%; with T-47D breast it was 46.9%; with BT-549 breast it was 70.5%. The growth in the experiment with MDA-MB-435 melanoma was 65.1%; in the experiment with SW-620 colon, 91.1%; in the experiment with MCF7 breast it was 56.2%; in the experiment with HCT-116 colon it was 64%; in the experiment on MDA-MB-468 breast, 62.5%.

For `C/C(=N\N=C\c1ccc(N(C)C)cc1)c1ccc2c(c1)Nc1ccccc1S2`, the growth in the experiment on SR leukemia was 50%; with RPMI-8226 leukemia, 48.5%; in the experiment on OVCAR-8 ovarian, 38.5%; in the experiment on OVCAR-5 ovarian it was 57.4%; in the experiment on OVCAR-4 ovarian, 17.4%; in the experiment on SK-OV-3 ovarian, 87.8%. The growth with IGROV1 ovarian was 68.9%; in the experiment on OVCAR-3 ovarian it was 44.5%; in the experiment on HS 578T breast it was 18.7%; with NCI/ADR-RES ovarian it was 26.6%; in the experiment on T-47D breast, 44.6%; with BT-549 breast, 58.2%. Moreover, the growth in the experiment on MDA-MB-435 melanoma was 51.1%; in the experiment on SW-620 colon it was 35.3%; in the experiment on MCF7 breast it was 35.8%; in the experiment on HCC-2998 colon, 54.4%; with KM12 colon, 60.9%; in the experiment on MDA-MB-468 breast it was 8.43% (active).

As to `COc1ccc(-c2cc(-c3cc(C(=O)c4ccc(Br)cc4)n4ccc(C)cc34)nc(N)c2C#N)cc1`, the growth was 79.1% in the experiment with SR leukemia; 86.8% in the experiment on RPMI-8226 leukemia; 66.3% with OVCAR-8 ovarian; 91.8% in the experiment on OVCAR-5 ovarian; 86.1% with OVCAR-4 ovarian; 105% with SK-OV-3 ovarian. Moreover, the growth was 90% in the experiment with IGROV1 ovarian; 108% in the experiment on OVCAR-3 ovarian; 90.8% with HS 578T breast; 82.6% in the experiment with NCI/ADR-RES ovarian; 82.8% with T-47D breast; 104% with BT-549 breast. Further, the growth is 92.7% with MDA-MB-435 melanoma; 92.3% in the experiment on SW-620 colon; 79.1% in the experiment on MCF7 breast; 73.8% in the experiment with HCT-116 colon; 103% in the experiment with HCC-2998 colon; 24.3% in the experiment on MDA-MB-468 breast.

Consider `CCOC(=O)N/C(=C1/OCCN1C)[P+](c1ccccc1)(c1ccccc1)c1ccccc1`, for which the growth was 66.6% in the experiment with SR leukemia; 34.2% with RPMI-8226 leukemia; 89.3% in the experiment on OVCAR-8 ovarian; 85.1% with OVCAR-5 ovarian; 65.4% in the experiment on OVCAR-4 ovarian; 95.1% with SK-OV-3 ovarian. Further, the growth in the experiment with IGROV1 ovarian is 62.5%; in the experiment on OVCAR-3 ovarian, 84.7%; in the experiment with HS 578T breast it was 62.4%; with NCI/ADR-RES ovarian it was 106%; in the experiment with T-47D breast, 65.9%; in the experiment on BT-549 breast, 75.4%. Further, the growth in the experiment on MDA-MB-435 melanoma was 51.5%; in the experiment on SW-620 colon, 89.1%; in the experiment on MCF7 breast, 41.7%; in the experiment with HCT-116 colon, 75.1%; with KM12 colon, 51.3%; with MDA-MB-468 breast, -11.4% (active).
